Assay results: PubChem BioAssay (EPA / NIEHS)
Results filed as inconclusive are left out. The source made the active and inactive calls. Rule for the calls, unless noted: active = hit-call score of the fitted dose curve at least 0.9, where 1 is the maximum; inconclusive = response in the unintended direction; inactive = score below 0.9.

What was measured:
[1] = ATG_TAL_CIS: Attagene CIS-FACTORIAL HepG2 Assay for human TAL Basal Promoter (AID 2282966; active = hit-call score of the fitted dose curve at least 0.9, where 1 is the maximum; inactive = score below 0.9;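 note: background control endpoint measuring basal TAL promoter reporter mRNA not a specific factor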); settings: HepG2 Attagene cis-factorial TAL promoter reporter; actives raise or lower the signal
How it was run: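 Background-control endpoint: basal TAL promoter reporter transcripts in transiently transfected HepG2, measured 24 h after dosing. Read-out by RT-PCR with fluorescent primer extension and capillary electrophoresis; gain or loss of signal fitted relative to DMSO.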

[2] = ATG_TGFb_CIS: Attagene CIS-FACTORIAL HepG2 Assay for human Transforming Growth Factor (TGF) (AID 2282967; active = hit-call score of the fitted dose curve at least 0.9, where 1 is the maximum; inactive = score below 0.9); settings: HepG2 Attagene CIS TGFb reporter, mRNA transcription; actives raise or lower the signal
How it was run: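 Cells were dosed for 24 hours, after which total RNA was reverse-transcribed and reporter sequences amplified, labeled and sized by capillary electrophoresis. Activity was fitted in both directions against DMSO.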

[3] = ATG_VDRE_CIS: Attagene CIS-FACTORIAL HepG2 Assay for human Vitamin D Receptor Element (VDRE) (AID 2282968; active = hit-call score of the fitted dose curve at least 0.9, where 1 is the maximum; inactive = score below 0.9); settings: HepG2 VDRE cis-reporter transcription, actives raise or lower the signal
How it was run: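 Transient MRTU transfection of HepG2, 24 h compound exposure. Readout: reporter transcripts via RT-PCR and capillary electrophoresis, fluorescence. Bidirectional fit vs DMSO.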

[4] = target: Nuclear receptor subfamily 1 group I member 3 (Homo sapiens) (UniProt Q14994); assay: ATG_CAR_TRANS: Attagene TRANS-FACTORIAL HepG2 Assay for human Constitutive Androstane Receptor (CAR) (AID 2282969); settings: HepG2 Attagene TRANS-FACTORIAL CAR reporter;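 note: activators raise reporter mRNA above DMSO so AC50 marks induction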
Nuclear receptor subfamily 1 group I member 3 (Homo sapiens), sequence (Q14994 whole entry, looked up, the tested form may be a part): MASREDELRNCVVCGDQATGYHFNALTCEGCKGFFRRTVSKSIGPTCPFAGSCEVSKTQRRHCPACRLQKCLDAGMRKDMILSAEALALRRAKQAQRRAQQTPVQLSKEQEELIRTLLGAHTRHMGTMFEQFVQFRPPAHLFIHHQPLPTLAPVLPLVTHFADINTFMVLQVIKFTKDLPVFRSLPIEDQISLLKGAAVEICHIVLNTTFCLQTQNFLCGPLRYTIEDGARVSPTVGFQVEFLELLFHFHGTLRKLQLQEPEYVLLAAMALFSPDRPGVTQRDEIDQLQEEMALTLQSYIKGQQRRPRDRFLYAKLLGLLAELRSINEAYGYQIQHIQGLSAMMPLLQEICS
How it was run: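 Transiently transfected HepG2, multiplex TRANS reporters (CAR-Gal4 chimera driving GAL4-UAS reporter). 24 h dosing. Readout: reporter transcript by RT-PCR + capillary electrophoresis, fluorescence intensity; positive direction vs DMSO.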

[5] = target: X-box-binding protein 1 (Homo sapiens) (UniProt P17861); assay: ATG_Xbp1_CIS: Attagene CIS-FACTORIAL HepG2 Assay for human X-box Binding Protein 1 (XBP1) (AID 2282972; active = hit-call score of the fitted dose curve at least 0.9, where 1 is the maximum; inactive = score below 0.9); settings: HepG2 XBP1 cis-element reporter, Attagene multiplex; actives raise or lower the signal
X-box-binding protein 1 (Homo sapiens), sequence (P17861 whole entry, looked up): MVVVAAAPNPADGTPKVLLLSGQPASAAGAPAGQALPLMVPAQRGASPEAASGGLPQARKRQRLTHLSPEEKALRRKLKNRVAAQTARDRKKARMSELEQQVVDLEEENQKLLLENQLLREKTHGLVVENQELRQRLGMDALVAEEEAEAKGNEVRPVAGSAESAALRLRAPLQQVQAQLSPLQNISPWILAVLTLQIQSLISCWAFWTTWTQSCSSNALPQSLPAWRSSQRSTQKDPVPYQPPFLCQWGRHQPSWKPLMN
How it was run: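 Human hepatoma HepG2, cis-element reporter system, 24 h treatment; mRNA quantified by RT-PCR/CE fluorescence; fit relative to DMSO.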

[6] = ATG_M_19_TRANS: Attagene TRANS-FACTORIAL HepG2 Assay for M19 Transcription Factor (Internal Marker) (AID 2282974); settings: HepG2 Attagene TRANS-FACTORIAL M19 internal marker reporter
How it was run: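 Using RT-PCR and capillary electrophoresis, reporter mRNA from transiently transfected human HepG2 cells was quantified following 24 h exposure; activity was fitted in the positive direction against DMSO.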

[7] = ATG_GAL4_TRANS: Attagene TRANS-FACTORIAL HepG2 Assay for GAL4 (Internal Marker) (AID 2282976); settings: HepG2 Attagene TRANS GAL4 internal marker reporter
How it was run: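 In transfected human HepG2 liver cells dosed 24 h, GAL4 reporter mRNA serves as a baseline marker. Detection by RT-PCR with fluorescent capillary electrophoresis, activity fitted upward relative to DMSO.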

[8] = target: Glucocorticoid receptor (Homo sapiens) (UniProt P04150); assay: ATG_GR_TRANS: Attagene TRANS-FACTORIAL HepG2 Assay for human Glucocorticoid Receptor (GR) (AID 2282978); settings: HepG2 Attagene TRANS GR reporter, mRNA transcription;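 note: activators score as hits since higher reporter transcript over DMSO is fitted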
Glucocorticoid receptor (Homo sapiens), sequence (P04150 whole entry, looked up, the tested form may be a part): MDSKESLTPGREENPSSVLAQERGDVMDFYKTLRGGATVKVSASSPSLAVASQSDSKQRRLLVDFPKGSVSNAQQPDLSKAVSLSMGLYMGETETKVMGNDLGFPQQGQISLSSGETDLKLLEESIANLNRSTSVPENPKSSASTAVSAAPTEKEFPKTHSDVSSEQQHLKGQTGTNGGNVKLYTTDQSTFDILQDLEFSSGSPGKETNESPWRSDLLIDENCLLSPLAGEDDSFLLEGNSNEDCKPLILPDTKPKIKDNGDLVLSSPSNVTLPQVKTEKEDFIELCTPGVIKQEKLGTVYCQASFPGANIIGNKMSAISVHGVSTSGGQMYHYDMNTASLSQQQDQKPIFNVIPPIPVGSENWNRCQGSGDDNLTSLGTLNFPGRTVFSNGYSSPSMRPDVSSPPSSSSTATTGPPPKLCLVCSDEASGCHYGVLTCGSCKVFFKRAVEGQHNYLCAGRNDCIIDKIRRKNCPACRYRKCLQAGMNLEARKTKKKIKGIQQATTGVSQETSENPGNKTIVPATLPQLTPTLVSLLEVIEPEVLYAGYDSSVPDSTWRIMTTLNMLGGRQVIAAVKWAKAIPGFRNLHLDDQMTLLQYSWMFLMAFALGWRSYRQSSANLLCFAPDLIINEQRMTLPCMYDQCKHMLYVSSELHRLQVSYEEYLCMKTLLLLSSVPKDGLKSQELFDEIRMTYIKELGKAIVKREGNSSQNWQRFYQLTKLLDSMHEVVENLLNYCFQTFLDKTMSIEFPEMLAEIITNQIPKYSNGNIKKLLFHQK
How it was run: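 Exogenous NR-GAL4 fusion activity was assessed through induced GAL4-UAS reporter transcripts in transfected human HepG2 cells, quantified after 24 h by RT-PCR and fluorescent capillary electrophoresis with DMSO as baseline.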

[9] = target: Oxysterols receptor LXR-alpha (Homo sapiens) (UniProt Q13133); assay: ATG_LXRa_TRANS: Attagene TRANS-FACTORIAL HepG2 Assay for human Liver X Receptor alpha (LXRa) (AID 2282980); settings: HepG2 Attagene TRANS reporter, LXRa transactivation
Oxysterols receptor LXR-alpha (Homo sapiens), sequence (Q13133 whole entry, looked up, the tested form may be a part): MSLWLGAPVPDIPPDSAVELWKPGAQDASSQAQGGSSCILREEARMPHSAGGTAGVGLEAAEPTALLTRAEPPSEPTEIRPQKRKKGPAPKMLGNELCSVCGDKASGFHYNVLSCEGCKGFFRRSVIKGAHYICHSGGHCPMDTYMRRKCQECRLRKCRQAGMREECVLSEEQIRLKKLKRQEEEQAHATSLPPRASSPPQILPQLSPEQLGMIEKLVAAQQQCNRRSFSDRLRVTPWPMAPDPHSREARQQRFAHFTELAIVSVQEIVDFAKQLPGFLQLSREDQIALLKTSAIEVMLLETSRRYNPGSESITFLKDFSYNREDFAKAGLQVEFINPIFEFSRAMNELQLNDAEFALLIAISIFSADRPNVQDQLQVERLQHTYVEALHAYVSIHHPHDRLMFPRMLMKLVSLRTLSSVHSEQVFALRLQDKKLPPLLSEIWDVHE
How it was run: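 Chemical-induced reporter mRNA measured by RT-PCR with fluorescent labelling and capillary electrophoresis after 24 h dosing of transiently transfected HepG2 cells expressing exogenous NR-Gal4 chimeras; increases scored against DMSO baseline.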

[10] = target: Oxysterols receptor LXR-beta (Homo sapiens) (UniProt P55055); assay: ATG_LXRb_TRANS: Attagene TRANS-FACTORIAL HepG2 Assay for human Liver X Receptor beta (LXRb) (AID 2282981); settings: HepG2 Attagene TRANS GAL4-LXRb reporter, mRNA
How it was run: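 Readout: fluorescent reporter mRNA fragments resolved by capillary electrophoresis after RT-PCR. System: transiently transfected human HepG2, exogenous LXRb-Gal4 chimera driving GAL4-UAS reporter, 24 h dosing. Activity fitted upward against DMSO baseline.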

[11] = target: Transcriptional activator Myb (Homo sapiens) (UniProt P10242); assay: ATG_Myb_CIS: Attagene CIS-FACTORIAL HepG2 Assay for human Myeloblastosis (Myb) Proto-Oncogene Transcription Factor (AID 2282986; active = hit-call score of the fitted dose curve at least 0.9, where 1 is the maximum; inactive = score below 0.9); settings: HepG2 Attagene CIS-FACTORIAL Myb reporter transcription; actives raise or lower the signal
Transcriptional activator Myb (Homo sapiens), sequence (P10242 whole entry, looked up): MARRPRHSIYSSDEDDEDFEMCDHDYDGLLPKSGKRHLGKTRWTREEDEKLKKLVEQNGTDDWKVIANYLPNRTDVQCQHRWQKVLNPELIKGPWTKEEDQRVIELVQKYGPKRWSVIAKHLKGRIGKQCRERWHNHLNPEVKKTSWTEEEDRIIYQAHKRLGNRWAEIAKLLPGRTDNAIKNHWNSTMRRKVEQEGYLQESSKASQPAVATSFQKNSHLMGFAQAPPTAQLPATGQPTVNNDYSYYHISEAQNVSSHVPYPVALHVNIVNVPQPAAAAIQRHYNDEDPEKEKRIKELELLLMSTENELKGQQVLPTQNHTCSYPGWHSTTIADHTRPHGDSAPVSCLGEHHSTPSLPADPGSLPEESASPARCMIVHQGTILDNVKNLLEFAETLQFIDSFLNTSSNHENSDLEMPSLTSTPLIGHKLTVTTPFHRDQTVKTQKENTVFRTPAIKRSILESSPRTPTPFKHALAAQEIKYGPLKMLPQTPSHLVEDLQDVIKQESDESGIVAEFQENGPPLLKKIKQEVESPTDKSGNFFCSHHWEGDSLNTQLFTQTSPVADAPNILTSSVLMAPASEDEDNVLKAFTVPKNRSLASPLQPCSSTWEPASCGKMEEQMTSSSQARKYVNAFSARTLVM
How it was run: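 In this HepG2 transient-transfection format, cis-regulated reporter mRNA is quantified 24 h post-dosing by RT-PCR with capillary electrophoresis, fitted bidirectionally to DMSO baseline.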

[12] = target: Estrogen-related receptor gamma (Homo sapiens) (UniProt P62508); assay: ATG_ERRg_TRANS: Attagene TRANS-FACTORIAL HepG2 Assay for human Estrogen-Related Receptor gamma (ERRg) (AID 2282977); settings: HepG2 Attagene TRANS reporter, ERRg transactivation;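 note: hits increase reporter signal over DMSO so potencies reflect activators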
Estrogen-related receptor gamma (Homo sapiens), sequence (P62508 whole entry, looked up, the tested form may be a part): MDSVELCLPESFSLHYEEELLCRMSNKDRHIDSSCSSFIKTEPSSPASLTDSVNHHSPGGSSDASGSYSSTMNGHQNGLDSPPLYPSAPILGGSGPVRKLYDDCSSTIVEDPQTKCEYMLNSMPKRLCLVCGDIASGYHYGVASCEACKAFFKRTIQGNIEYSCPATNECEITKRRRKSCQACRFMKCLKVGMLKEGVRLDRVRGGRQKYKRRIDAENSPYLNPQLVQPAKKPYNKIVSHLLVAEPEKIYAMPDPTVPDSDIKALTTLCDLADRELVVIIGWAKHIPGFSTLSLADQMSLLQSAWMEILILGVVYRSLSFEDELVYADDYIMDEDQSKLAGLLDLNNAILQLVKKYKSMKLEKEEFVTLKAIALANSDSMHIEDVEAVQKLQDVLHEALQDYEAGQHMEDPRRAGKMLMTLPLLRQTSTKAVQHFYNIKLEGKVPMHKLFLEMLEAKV
How it was run: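 Exogenous NR-Gal4 chimera activity was assessed in HepG2 cells bearing transfected GAL4-UAS reporters. After 24 h dosing, total RNA underwent RT-PCR, fluorescent primer extension and HpaI digestion before capillary electrophoresis, with gain of signal scored against DMSO.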

[13] = target: Bile acid receptor (Homo sapiens) (UniProt Q96RI1); assay: ATG_FXR_TRANS: Attagene TRANS-FACTORIAL HepG2 Assay for Farnesoid X Receptor (FXR) (AID 2282979); settings: HepG2 Attagene TRANS FXR-GAL4 reporter transcription;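 note: hits raise reporter mRNA above DMSO so AC50 marks FXR activation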
Bile acid receptor (Homo sapiens), sequence (Q96RI1 whole entry, looked up, the tested form may be a part): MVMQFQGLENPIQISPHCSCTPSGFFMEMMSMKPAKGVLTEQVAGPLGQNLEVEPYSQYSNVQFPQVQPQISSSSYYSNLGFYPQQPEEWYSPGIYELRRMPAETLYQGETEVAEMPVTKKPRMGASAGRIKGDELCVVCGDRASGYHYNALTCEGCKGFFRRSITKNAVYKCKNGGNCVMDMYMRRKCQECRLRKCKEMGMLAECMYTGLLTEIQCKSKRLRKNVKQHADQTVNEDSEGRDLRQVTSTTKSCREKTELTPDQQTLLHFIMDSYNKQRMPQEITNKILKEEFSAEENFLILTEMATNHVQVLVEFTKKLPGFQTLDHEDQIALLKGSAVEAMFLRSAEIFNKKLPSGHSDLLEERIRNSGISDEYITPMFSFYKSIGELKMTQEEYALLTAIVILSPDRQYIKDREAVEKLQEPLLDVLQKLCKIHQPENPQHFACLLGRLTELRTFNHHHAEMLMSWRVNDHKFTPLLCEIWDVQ
How it was run: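 Reporter transcripts from transfected HepG2 cells were measured 24 h after dosing, using RT-PCR with capillary electrophoresis of 6-FAM-labelled fragments. The read-out reflects activity of exogenous FXR-Gal4 chimera on GAL4-UAS units, with induction relative to DMSO.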

[14] = target: Hepatocyte nuclear factor 4-alpha (Homo sapiens) (UniProt P41235); assay: ATG_HNF4a_TRANS: Attagene TRANS-FACTORIAL HepG2 Assay for human Hepatocyte Nuclear Factor 4 alpha (HNF4a) (AID 2282982); settings: HepG2 HNF4a transactivation reporter, mRNA readout
Hepatocyte nuclear factor 4-alpha (Homo sapiens), sequence (P41235 whole entry, looked up): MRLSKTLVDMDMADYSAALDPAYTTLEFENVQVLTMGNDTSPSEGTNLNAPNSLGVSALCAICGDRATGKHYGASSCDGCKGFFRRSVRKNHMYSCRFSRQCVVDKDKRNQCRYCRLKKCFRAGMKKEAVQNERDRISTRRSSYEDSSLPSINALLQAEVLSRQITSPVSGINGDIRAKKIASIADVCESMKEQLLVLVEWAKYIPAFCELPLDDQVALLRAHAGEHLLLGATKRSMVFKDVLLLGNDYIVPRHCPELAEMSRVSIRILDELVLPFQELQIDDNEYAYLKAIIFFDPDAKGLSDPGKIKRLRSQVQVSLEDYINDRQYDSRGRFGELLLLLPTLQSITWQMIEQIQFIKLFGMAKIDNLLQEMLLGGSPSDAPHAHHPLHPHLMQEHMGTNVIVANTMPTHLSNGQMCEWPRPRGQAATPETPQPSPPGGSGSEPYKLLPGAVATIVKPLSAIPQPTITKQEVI
How it was run: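 Transient MRTU transfection of HepG2, 24 h dosing. Readout: reporter mRNA via RT-PCR + capillary electrophoresis, fluorescence; activity fit upward relative to DMSO control.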

[15] = ATG_M_06_TRANS: Attagene TRANS-FACTORIAL HepG2 Assay for M06 Transcription Factor (Internal Marker) (AID 2282983); settings: HepG2 Attagene TRANS M06 internal marker reporter
How it was run: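 Background-control reporter readout: after 24 h chemical exposure of transiently transfected HepG2 (GAL4-UAS reporter units), mRNA quantified by RT-PCR with fluorescent labeling and capillary electrophoresis. Gain-of-signal fitting against DMSO baseline.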

[16] = ATG_M_32_TRANS: Attagene TRANS-FACTORIAL HepG2 Assay for M32 Transcription Factor (Internal Marker) (AID 2282984); settings: HepG2 Attagene TRANS M32 internal marker reporter
How it was run: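 Read-out: fluorescent reporter cDNA fragments resolved by capillary electrophoresis after RT-PCR of total RNA. Transfected HepG2 cells were exposed to chemical for 24 h. Activity scored in the positive direction relative to DMSO.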

[17] = target: Nuclear respiratory factor 1 (Homo sapiens) (UniProt Q16656); assay: ATG_NRF1_CIS: Attagene CIS-FACTORIAL HepG2 Assay for human Nuclear Respiratory Factor 1 (NRF1) Orphan Gene (AID 2282987; active = hit-call score of the fitted dose curve at least 0.9, where 1 is the maximum; inactive = score below 0.9); settings: HepG2 NRF1 cis-element reporter, Attagene multiplex; actives raise or lower the signal
Nuclear respiratory factor 1 (Homo sapiens), sequence (Q16656 whole entry, looked up): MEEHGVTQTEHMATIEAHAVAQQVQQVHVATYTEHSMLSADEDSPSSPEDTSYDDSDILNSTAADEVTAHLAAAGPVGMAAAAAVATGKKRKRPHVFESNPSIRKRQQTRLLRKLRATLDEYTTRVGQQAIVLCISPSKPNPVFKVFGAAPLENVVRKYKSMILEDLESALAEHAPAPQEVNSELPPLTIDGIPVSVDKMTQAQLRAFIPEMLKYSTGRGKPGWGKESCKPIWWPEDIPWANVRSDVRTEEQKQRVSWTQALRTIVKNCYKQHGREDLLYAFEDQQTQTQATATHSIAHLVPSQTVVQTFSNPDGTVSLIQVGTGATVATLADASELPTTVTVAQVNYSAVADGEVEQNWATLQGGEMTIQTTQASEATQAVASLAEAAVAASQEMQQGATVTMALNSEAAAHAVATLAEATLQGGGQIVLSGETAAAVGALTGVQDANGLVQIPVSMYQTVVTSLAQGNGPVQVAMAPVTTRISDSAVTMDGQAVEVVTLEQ
How it was run: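 Using DMSO as baseline, gain- or loss-of-signal was fitted for reporter mRNA levels in HepG2 cells transiently transfected with cis-regulated reporter units. Samples were taken 24 h after dosing and read by RT-PCR with capillary electrophoresis.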

[18] = target: Nuclear receptor subfamily 4 group A member 2 (Homo sapiens) (UniProt P43354); assay: ATG_NURR1_TRANS: Attagene TRANS-FACTORIAL HepG2 Assay for human Nuclear Receptor Related Protein 1 (NURR1) (AID 2282985); settings: HepG2 Attagene TRANS reporter, mRNA readout
Nuclear receptor subfamily 4 group A member 2 (Homo sapiens), sequence (P43354 whole entry, looked up, the tested form may be a part): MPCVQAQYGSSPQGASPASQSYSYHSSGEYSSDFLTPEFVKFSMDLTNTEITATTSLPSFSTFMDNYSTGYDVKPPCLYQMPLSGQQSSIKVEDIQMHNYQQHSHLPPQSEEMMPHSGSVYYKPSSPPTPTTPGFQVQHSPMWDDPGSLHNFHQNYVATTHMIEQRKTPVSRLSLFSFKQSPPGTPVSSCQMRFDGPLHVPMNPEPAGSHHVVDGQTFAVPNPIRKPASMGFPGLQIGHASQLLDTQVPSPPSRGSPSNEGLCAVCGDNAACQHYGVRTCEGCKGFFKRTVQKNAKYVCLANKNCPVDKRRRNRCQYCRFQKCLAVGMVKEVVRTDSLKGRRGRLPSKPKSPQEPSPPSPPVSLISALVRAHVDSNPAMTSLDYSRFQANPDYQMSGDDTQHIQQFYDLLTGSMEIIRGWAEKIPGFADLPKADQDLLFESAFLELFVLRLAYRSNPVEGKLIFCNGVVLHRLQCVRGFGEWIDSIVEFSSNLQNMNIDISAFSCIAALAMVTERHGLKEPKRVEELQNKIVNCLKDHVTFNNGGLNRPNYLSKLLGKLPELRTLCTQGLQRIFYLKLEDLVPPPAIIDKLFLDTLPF
How it was run: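 Read-out: reporter mRNA induction by RT-PCR plus capillary electrophoresis with fluorescence detection, after 24 h dosing of transfected HepG2 cells. Exogenous NR-Gal4 chimera activity drives GAL4-UAS reporter; activity fitted upward versus DMSO.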

[19] = target: Estrogen receptor (Homo sapiens) (UniProt P03372); assay: ATG_ERa_TRANS: Attagene TRANS-FACTORIAL HepG2 Assay for human Estrogen Receptor alpha (ERa) (AID 2282970); settings: HepG2 Attagene TRANS ERa GAL4 reporter, mRNA
How it was run: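 Reporter transcripts were measured 24 h after dosing by RT-PCR with fluorescent primer extension and capillary electrophoresis. The system is transiently transfected HepG2 expressing exogenous NR-Gal4 chimeras driving GAL4-UAS reporters; DMSO is the baseline.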

[20] = target: Steroid hormone receptor ERR1 (Homo sapiens) (UniProt P11474); assay: ATG_ERRa_TRANS: Attagene TRANS-FACTORIAL HepG2 Assay for human Estrogen-Related Receptor alpha (ERRa) (AID 2282971); settings: HepG2 Attagene TRANS reporter, ERRa transactivation
How it was run: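 Reporter transcripts from ERRa-Gal4 chimera activity measured in transiently transfected human HepG2 cells 24 hours after dosing, using RT-PCR with 6-FAM primer extension, HpaI digestion and capillary electrophoresis; DMSO is baseline.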

## CC(=O)C1(C)CC2=C(CCCC2(C)C)CC1C (stereo not given)
[1]
  AC50: 148 µM (active)
[2]
  outcome: inactive
[3]
  outcome: inactive
[4]
  outcome: inactive
[5]
  outcome: inactive
[6]
  outcome: inactive
[7]
  outcome: inactive
[8]
  outcome: inactive
[9]
  outcome: inactive
[10]
  outcome: inactive
[11]
  outcome: inactive

## c1ccc(CCc2ccccc2)cc1
[1]
  outcome: inactive
[2]
  outcome: inactive
[3]
  outcome: inactive
[4]
  outcome: inactive
[5]
  outcome: inactive
[6]
  outcome: inactive
[7]
  outcome: inactive
[12]
  outcome: inactive
[13]
  outcome: inactive
[9]
  outcome: inactive
[10]
  outcome: inactive
[14]
  outcome: inactive
[15]
  outcome: inactive
[16]
  outcome: inactive
[11]
  outcome: inactive
[17]
  outcome: inactive

## CCCCOCC
[1]
  outcome: inactive
[2]
  outcome: inactive
[3]
  outcome: inactive
[4]
  outcome: inactive
[5]
  outcome: inactive
[6]
  outcome: inactive
[7]
  outcome: inactive
[12]
  outcome: inactive
[18]
  outcome: inactive
[11]
  outcome: inactive
[17]
  outcome: inactive

## c1ccc2cc(Nc3ccc(Nc4ccc5ccccc5c4)cc3)ccc2c1
[1]
  outcome: inactive
[2]
  outcome: inactive
[3]
  outcome: inactive
[4]
  outcome: inactive
[5]
  outcome: inactive
[6]
  outcome: inactive
[7]
  outcome: inactive
[12]
  outcome: inactive
[8]
  outcome: inactive
[9]
  outcome: inactive
[15]
  outcome: inactive
[18]
  outcome: inactive
[11]
  outcome: inactive
[17]
  outcome: inactive

## O=C(Nc1ccc2c(O)c(N=Nc3ccc(N=Nc4ccc(S(=O)(=O)O)cc4)cc3)c(S(=O)(=O)O)cc2c1)c1ccccc1
[1]
  outcome: inactive
[2]
  outcome: inactive
[3]
  outcome: inactive
[4]
  outcome: inactive
[19]
  outcome: inactive
[5]
  outcome: inactive
[7]
  outcome: inactive
[9]
  outcome: inactive
[10]
  outcome: inactive
[15]
  outcome: inactive
[16]
  outcome: inactive
[11]
  outcome: inactive
[17]
  outcome: inactive

## C[C@H]1C[C@@H](O)CC(C)(C)C1
[1]
  outcome: inactive
[2]
  outcome: inactive
[3]
  outcome: inactive
[4]
  outcome: inactive
[5]
  outcome: inactive
[6]
  outcome: inactive
[7]
  outcome: inactive
[12]
  outcome: inactive
[13]
  outcome: inactive
[9]
  outcome: inactive
[10]
  outcome: inactive
[14]
  outcome: inactive
[16]
  outcome: inactive
[11]
  outcome: inactive
[17]
  outcome: inactive

## CCCC(=O)C(CC)Sc1ccoc1C (stereo not given)
[1]
  outcome: inactive
[2]
  outcome: inactive
[3]
  AC50: 26.7 µM (active)
[4]
  outcome: inactive
[19]
  AC50: 16 µM (active)
[5]
  AC50: 25.8 µM (active)
[10]
  outcome: inactive
[15]
  outcome: inactive
[16]
  outcome: inactive
[18]
  outcome: inactive
[11]
  outcome: inactive
[17]
  outcome: inactive

## COC(C)(C)CC(C)=O
[1]
  outcome: inactive
[2]
  outcome: inactive
[3]
  outcome: inactive
[4]
  outcome: inactive
[5]
  outcome: inactive
[6]
  outcome: inactive
[7]
  outcome: inactive
[8]
  outcome: inactive
[13]
  outcome: inactive
[9]
  outcome: inactive
[10]
  outcome: inactive
[14]
  outcome: inactive
[15]
  outcome: inactive
[16]
  outcome: inactive
[11]
  outcome: inactive
[17]
  outcome: inactive

## CSCCC=O
[1]
  outcome: inactive
[2]
  outcome: inactive
[3]
  outcome: inactive
[4]
  outcome: inactive
[20]
  outcome: inactive
[7]
  outcome: inactive
[12]
  outcome: inactive
[13]
  outcome: inactive
[9]
  outcome: inactive
[15]
  outcome: inactive
[11]
  outcome: inactive
[17]
  outcome: inactive

## Cc1ccc(S(=O)(=O)Oc2ccc(N=Nc3ccc(-c4ccc(N=Nc5c(O)ccc6cc(S(=O)(=O)O)cc(S(=O)(=O)O)c56)c(C)c4)cc3C)cc2)cc1
[1]
  outcome: inactive
[2]
  AC50: 40.6 µM (active)
[3]
  AC50: 14.1 µM (active)
[4]
  outcome: inactive
[5]
  outcome: inactive
[6]
  outcome: inactive
[7]
  outcome: inactive
[12]
  outcome: inactive
[8]
  outcome: inactive
[13]
  outcome: inactive
[9]
  outcome: inactive
[10]
  outcome: inactive
[16]
  outcome: inactive
[11]
  outcome: inactive
[17]
  outcome: inactive
